For five compounds, composite z-score and z-score results are on record in PubChem BioAssay.

The structures appear in SMILES notation. Activity calls are given as the source filed them. Unless noted, how the calls were made is not given here.

Test [1] is described as follows: compounds binding Alexa647 anti-His antibody – biochemical, small-molecule microarray, 635 nm fluorescence, artefact control for SMM control protein annotation, primary screen (AID 1128).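 Further: score merges feature fluorescence with signal-to-noise for each printed compound spot.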 Particulars: higher = more signal.
Test [2] deals with Human papillomavirus type 1a E7 protein (residues 1-88). The test can be described thus: HPV1a E7 small-molecule binders, primary screen, biochemical, small-molecule microarray, residues 1-88, 635 nm (AID 1129). Particulars: small-molecule microarray binding, fluorescence 635 nm; higher = more signal.
The target of test [3] is Focal adhesion kinase 1 (Homo sapiens) (UniProt Q05397). As to the kind of experiment: PTK2 protein binding on printed compound slides – biochemical, small-molecule microarray, 635/667 nm fluorescence, BSA, DTT, primary screen (AID 1130).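 Further: composite of spot emission at 667 nm and signal to noise over triplicate slides.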 The settings on record: 635 nm fluorescence, higher = more signal.
Test [4] concerns Fibrinogen (Alexa647-labelled). The test can be described thus: Alexa647-fibrinogen binding to printed small molecules – biochemical, small-molecule microarray, 635/667 nm fluorescence, artefact control for SMM control-protein annotation, profiling panel (AID 1131).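 Further: z-score merges 667 nm fluorescence with per-spot signal-to-noise over triplicate slides.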 Particulars: fibrinogen-A647 binding fluorescence, higher = more signal.
The target in test [5] is Follistatin (Homo sapiens) (UniProt P19883). The test can be described thus: FST protein binding to printed compounds – biochemical, small-molecule microarray, 635/667 nm fluorescence, primary screen (AID 1132). Particulars: 635 nm fluorescence, higher = more signal.
In test [6] the target is Fibroblast growth factor 2 (Homo sapiens) (UniProt P09038). The test can be described thus: basic fibroblast growth factor binding to printed compounds – biochemical, small-molecule microarray, 635/667 nm fluorescence, primary screen (AID 1133). Particulars: FGF2, fluorescence 635/667, higher = more signal.
Test [7] is described as follows: JC-1 mitochondrial potential readout, lung cancer cells – cell-based, A549, JC-1 fluorescence, basal, 24 h, 100 nL, profiling panel (AID 1138).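 Further: A549 lung adenocarcinoma cells under basal conditions with no added stimulus; test concentration not given here.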 The settings on record: higher = more signal.
In another test the test system is Lefty1. As to the kind of experiment: Lefty1 protein binding to printed compounds – biochemical, small-molecule microarray, 635/667 nm fluorescence, primary screen (AID 1139). The settings on record: fluorescence 635/667, higher = more signal.
In test [8] the test system is wheat germ agglutinin (Triticum aestivum), Alexa647-labelled. The test can be described thus: Alexa647-WGA lectin binding to printed small molecules – biochemical, small-molecule microarray, 635/667 nm fluorescence, artefact control for SMM control-protein annotation, profiling panel (AID 1140).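 Further: score merges 667 nm feature emission with signal to noise over triplicate slides.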 Particulars: WGA-A647 binding, 635 nm fluorescence, higher = more signal.

Test [9] deals with Luciferin 4-monooxygenase (Photinus pyralis) (UniProt P08659). As to the kind of experiment: inhibition of purified Photinus pyralis luciferase – biochemical, luminescence, purified enzyme, 2006 set, primary screen (AID 1141).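 Further: cell-free assay with purified firefly luciferase at 100 ng per well in PBS; test concentration not given here.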 The settings on record: purified firefly luciferase, SteadyGlo luminescence, 30 min; higher = more signal, called active from +8 up or from −8 down.
In test [10] the test system is Wnt5a (protein binding on small-molecule microarray). As to the kind of experiment: small molecules binding Wnt5a protein – biophysical, small-molecule microarray, 635/667 nm fluorescence, primary screen (AID 1142).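 Further: fluorescence read at 667 nm with signal to noise per printed feature.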 The settings on record: 635 nm fluorescence, higher = more signal.
The nature of test [11]: ATP-based viability of Huh7 replicon cells – cell-based, CellTiter-Glo luminescence, basal, 48 h, cytotoxicity control for HCV replication inhibitor project, primary screen (AID 1143).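 Further: Huh7 hepatoma cells carrying a hepatitis C replication reporter with no stimulus; test concentration not given here.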 The settings on record: higher = more signal, called active from +8 up or from −8 down. Background: Replicon systems follow genome replication, usually without infectious particles.
Test [12] in a line: Pseudomonas biofilm growth suppression – PAO1 strain, BacTiter-Glo luminescence, LB-PBS, primary screen (AID 1144). The settings on record: P. aeruginosa PAO1 biofilm, 12 h, higher = more signal.
Test [13] in a line: basal CRE-LacZ reporter activity in PC12 – cell-based, unstimulated, primary screen (AID 1145). The settings on record: no forskolin, luminescence, 4.5 h, higher = more signal, called active from +8 up or from −8 down.
The nature of test [14]: forskolin-driven CRE-LacZ activity in PC12 – cell-based, CRE-LacZ reporter, forskolin-stimulated, primary screen (AID 1146).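 Further: PC12 cells with 6xCRE LacZ reporter stimulated by forskolin 10 µM; beta-galactosidase reporter signal reflecting CREB driven transcription.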 The settings on record: luminescence, 4.5 h, higher = more signal, called active from +8 up or from −8 down.
Test [15] has as its target Streptavidin (Streptomyces avidinii) (UniProt P22629). The test can be described thus: compounds binding control protein streptavidin – biophysical, small-molecule microarray, 635/667 nm fluorescence, artefact control for SMM compound annotation, primary screen (AID 1147).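 Further: signal reflects streptavidin binding to arrayed compounds as a control protein.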 The settings on record: higher = more signal.
Test [16] can be described thus: probe aInhba binding on compound microarray – biochemical, small-molecule microarray, 635/667 nm fluorescence, primary screen (AID 1148).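 Further: score merges 667nm spot fluorescence with signal-to-noise for antibody binding to printed compounds.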 The settings on record: higher = more signal.
For test [17], the target named is Torsin-1A (Homo sapiens) (UniProt O14656). The test can be described thus: TOR1A wild-type binding on microarray – cell lysate, small-molecule microarray, lysate, 635/667 nm, primary screen (AID 1149). Particulars: COS7 hTOR1A-WT lysate, 635 nm fluorescence, higher = more signal.
The target is the same in test [18]. As to the kind of experiment: torsin A mutant lysate binding on microarrays – cell lysate, small-molecule microarray, COS7 lysate, 635/667 nm fluorescence, primary screen (AID 1150).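 Further: score pools 667 nm emission and signal to noise measuring lysate protein binding.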 Particulars: COS7 hTOR1A mutant lysate, 635 nm fluorescence, higher = more signal.
The subject of test [19] is Sonic hedgehog protein (Shh). As to the kind of experiment: Sonic hedgehog microarray binding compounds – biochemical, small-molecule microarray, 635/667 nm fluorescence, primary screen (AID 1151).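 Further: Shh protein binding to compounds spotted on small-molecule microarray slides; score combines spot fluorescence intensity with signal-to-noise across triplicate slides.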 The settings on record: 635 nm fluorescence, higher = more signal.

Torsin-1A (Homo sapiens), sequence (O14656 whole entry, looked up): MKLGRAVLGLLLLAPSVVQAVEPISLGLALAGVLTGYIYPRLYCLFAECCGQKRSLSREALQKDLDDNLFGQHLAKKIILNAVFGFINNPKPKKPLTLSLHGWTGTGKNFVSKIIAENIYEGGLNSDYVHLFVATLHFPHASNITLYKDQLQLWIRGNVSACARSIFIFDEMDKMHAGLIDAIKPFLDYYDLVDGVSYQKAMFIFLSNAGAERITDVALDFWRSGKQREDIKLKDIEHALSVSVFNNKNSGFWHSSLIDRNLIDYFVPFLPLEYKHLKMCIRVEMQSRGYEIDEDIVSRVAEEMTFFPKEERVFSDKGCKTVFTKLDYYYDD
Streptavidin (Streptomyces avidinii), sequence (P22629 whole entry, looked up): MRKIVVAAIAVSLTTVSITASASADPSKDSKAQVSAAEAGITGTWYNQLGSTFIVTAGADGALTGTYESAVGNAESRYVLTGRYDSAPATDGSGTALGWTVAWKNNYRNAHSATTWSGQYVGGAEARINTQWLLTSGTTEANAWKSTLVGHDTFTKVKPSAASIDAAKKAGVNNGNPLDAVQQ
Follistatin (Homo sapiens), sequence (P19883 whole entry, looked up): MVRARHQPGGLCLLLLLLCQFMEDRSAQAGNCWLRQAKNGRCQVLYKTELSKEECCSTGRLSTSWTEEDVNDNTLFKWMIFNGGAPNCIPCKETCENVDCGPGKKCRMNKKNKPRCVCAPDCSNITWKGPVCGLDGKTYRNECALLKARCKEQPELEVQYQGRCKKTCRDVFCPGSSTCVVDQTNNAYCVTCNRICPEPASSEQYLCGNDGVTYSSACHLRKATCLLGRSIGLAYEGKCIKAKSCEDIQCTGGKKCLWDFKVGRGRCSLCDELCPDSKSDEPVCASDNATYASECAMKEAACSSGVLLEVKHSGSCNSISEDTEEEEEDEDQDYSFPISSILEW
Luciferin 4-monooxygenase (Photinus pyralis), sequence (P08659 whole entry, looked up): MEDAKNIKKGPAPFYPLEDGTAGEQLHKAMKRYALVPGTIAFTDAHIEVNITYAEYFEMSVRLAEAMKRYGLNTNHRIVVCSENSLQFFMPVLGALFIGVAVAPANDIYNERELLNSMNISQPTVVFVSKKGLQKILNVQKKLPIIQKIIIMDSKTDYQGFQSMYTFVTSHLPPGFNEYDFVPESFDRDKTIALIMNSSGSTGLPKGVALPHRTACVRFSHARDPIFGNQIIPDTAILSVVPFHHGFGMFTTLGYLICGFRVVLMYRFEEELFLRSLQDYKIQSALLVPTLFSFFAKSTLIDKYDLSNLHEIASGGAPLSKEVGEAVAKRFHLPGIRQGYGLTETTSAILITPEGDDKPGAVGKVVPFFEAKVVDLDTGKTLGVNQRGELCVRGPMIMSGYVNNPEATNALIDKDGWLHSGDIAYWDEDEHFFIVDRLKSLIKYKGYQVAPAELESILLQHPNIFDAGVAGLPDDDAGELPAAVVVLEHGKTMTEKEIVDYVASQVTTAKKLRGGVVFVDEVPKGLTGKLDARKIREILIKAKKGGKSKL
Fibroblast growth factor 2 (Homo sapiens), sequence (P09038 whole entry, looked up): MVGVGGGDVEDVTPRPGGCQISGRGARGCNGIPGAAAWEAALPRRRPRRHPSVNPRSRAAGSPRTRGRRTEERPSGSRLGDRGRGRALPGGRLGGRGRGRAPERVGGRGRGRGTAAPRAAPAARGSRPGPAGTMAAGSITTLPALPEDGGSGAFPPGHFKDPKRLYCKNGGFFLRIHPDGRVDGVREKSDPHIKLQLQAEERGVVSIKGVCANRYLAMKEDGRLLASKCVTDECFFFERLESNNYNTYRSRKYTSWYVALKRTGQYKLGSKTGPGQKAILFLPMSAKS
Focal adhesion kinase 1 (Homo sapiens), sequence (Q05397 whole entry, looked up): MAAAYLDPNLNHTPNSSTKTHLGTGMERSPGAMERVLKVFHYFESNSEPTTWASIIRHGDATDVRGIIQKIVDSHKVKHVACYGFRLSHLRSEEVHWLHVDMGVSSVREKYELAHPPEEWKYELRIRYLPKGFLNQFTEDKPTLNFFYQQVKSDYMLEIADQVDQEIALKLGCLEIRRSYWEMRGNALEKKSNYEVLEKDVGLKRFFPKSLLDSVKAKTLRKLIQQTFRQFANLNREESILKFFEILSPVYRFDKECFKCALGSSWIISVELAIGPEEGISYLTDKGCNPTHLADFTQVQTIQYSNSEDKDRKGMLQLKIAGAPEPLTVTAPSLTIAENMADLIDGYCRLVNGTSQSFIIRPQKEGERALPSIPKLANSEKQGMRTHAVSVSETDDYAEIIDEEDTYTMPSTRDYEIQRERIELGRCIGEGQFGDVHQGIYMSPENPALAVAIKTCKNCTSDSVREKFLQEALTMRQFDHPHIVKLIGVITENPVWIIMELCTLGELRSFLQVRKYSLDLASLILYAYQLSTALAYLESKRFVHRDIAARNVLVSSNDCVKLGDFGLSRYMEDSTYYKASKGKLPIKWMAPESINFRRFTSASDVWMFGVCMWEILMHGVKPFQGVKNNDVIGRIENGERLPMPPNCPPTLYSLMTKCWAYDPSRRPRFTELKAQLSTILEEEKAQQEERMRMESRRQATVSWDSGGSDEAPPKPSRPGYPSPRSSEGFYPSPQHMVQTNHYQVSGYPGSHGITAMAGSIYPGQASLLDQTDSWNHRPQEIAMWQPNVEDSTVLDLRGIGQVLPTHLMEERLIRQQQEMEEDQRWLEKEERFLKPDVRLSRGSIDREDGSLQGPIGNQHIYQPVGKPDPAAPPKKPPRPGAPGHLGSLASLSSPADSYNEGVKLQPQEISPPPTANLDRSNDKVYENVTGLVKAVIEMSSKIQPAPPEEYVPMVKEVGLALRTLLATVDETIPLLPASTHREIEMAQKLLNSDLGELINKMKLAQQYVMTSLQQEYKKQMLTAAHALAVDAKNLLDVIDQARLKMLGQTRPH

Take `C[C@]1(C(=O)NC2CC2)c2ccccc2C(=O)N(Cc2ccccc2)[C@H]1c1ccc(CO)cc1`: the composite z-score in test [1] was -1.12; in [2], -1.29; in [3] it was 0.874; in [4], -2.17; in [5], -0.271; in test [6] it was -0.517. Besides, the composite z-score was -1.5 in the test on Lefty1; -1.15 in test [8]; -0.228 in [10]; -0.854 in test [15]; 0.0028 in [16]; 0.249 with Torsin-1A (Homo sapiens) [17]. Moreover, the composite z-score in the test with Torsin-1A (Homo sapiens) [18] is -0.489; in test [19] it was -1.3. In addition, the z-score is -0.153 in [7]; -0.347 (inactive) in test [9]; -4.5 (inactive) in [11]; -0.483 (inactive) in [12]; 0.0279 (inactive) in [13]; -0.957 (inactive) in test [14].
With `CO[C@H]1O[C@H](CO)[C@@H](OC(=O)Nc2ccc3c(c2)OCO3)[C@H](OC(=O)c2cc3ccccc3[nH]2)[C@H]1OC(=O)c1cc2ccccc2[nH]1`, the composite z-score in [1] is 0.935; in test [2] it was -0.174; in test [3] it was 0.622; in test [4] it was -0.3; in [5], 0.372; in test [6], 0.791. Besides, the composite z-score in the test with Lefty1 is 0.366; in test [8] it was -0.0971; in [10], 0.0957; in test [15], 0.483; in test [16], -0.128; with Torsin-1A (Homo sapiens) [17] it was 0.103. In addition, the composite z-score was -0.214 with Torsin-1A (Homo sapiens) [18] and 0.458 in test [19]. Besides, the z-score was -1.56 in [7]; -2.78 (inactive) in test [9]; -2.92 (inactive) in [11]; -1.37 (inactive) in [12]; 1.03 (inactive) in [13]; -1.29 (inactive) in test [14].
Turning to `CCCCC(=C=CC[C@@H](O)c1ccccc1OCCO)C[C@@H](O)COCc1ccccc1`, the composite z-score in test [1] was 0.0168; in test [2], -0.399; in [3], 0.577; in [4] it was 0.479; in test [5], 0.271; in [6], 0.668. For the same compound, the composite z-score is 0.0842 in the test with Lefty1; 0.0771 in test [8]; -0.027 in test [10]; -0.385 in test [15]; 0.257 in test [16]; -0.745 in the test with Torsin-1A (Homo sapiens) [17]. The figures for the composite z-score (in the test with Torsin-1A (Homo sapiens) [18]; in [19]) were -0.592 and 0.697, respectively. Also, the z-score in [7] is 0.995; in test [9], -2.59 (inactive); in [11] it was -2.16 (inactive); in test [12], -0.631 (inactive); in test [13] it was 17.1 (active); in [14] it was -0.749 (inactive).
On to `CO[C@H]1O[C@H](CO)[C@@H](OC(=O)Nc2ccccc2-c2ccccc2)[C@H](OC(=O)Nc2ccc3c(c2)OCO3)[C@H]1OC(=O)Nc1ccc2c(c1)OCO2`, for which the composite z-score in test [1] is 1.02; in test [2], 1.24; in [3], 1.11; in test [4], 0.941; in test [5], 1.23; in test [6], 0.993. Further, the composite z-score came out at 0.63 in the test with Lefty1; 1.1 in [8]; 0.35 in test [10]; 0.144 in test [15]; 0.271 in [16]; 0.5 with Torsin-1A (Homo sapiens) [17]. In addition, the composite z-score amounted to 0.723 with Torsin-1A (Homo sapiens) [18] and 1.42 in test [19]. For the same compound, the z-score in test [7] was -0.499; in [9] it was -6.15 (inactive); in test [11], -1.48 (inactive); in [12], -0.158 (inactive); in test [13] it was 0.792 (inactive); in test [14] it was -0.97 (inactive).
For the compound `CC1=C[C@@]2(CO)C(=O)[C@]3(CO3)[C@@H]1[C@H]1[C@]2(C)C=C(CO)C(=O)[C@]12CO2`, the composite z-score is 0.0455 in test [1]; -0.0634 in [2]; 0.206 in [3]; -0.403 in [4]; 0.443 in test [5]; 0.165 in test [6]. For the same compound, the composite z-score in the test with Lefty1 was 0.381; in [8] it was 0.207; in test [10], 0.129; in [15], 0.006; in test [16] it was -0.103; in the test with Torsin-1A (Homo sapiens) [17], 0.145. Moreover, the composite z-score with Torsin-1A (Homo sapiens) [18] came to 0.171; in test [19], 0.265. In addition, the z-score in test [7] is 0.173; in [9] it was 0.538 (inactive); in test [11], -0.0354 (inactive); in test [12], -0.108 (inactive); in test [13] it was 0.314 (inactive); in test [14], 1.51 (inactive).
